mHTT CaM bind – inhibitors of human mutant huntingtin-calmodulin interaction. P42858. AlphaScreen His-mHTT/GST-CaM binding, luminescence. inhibition, % at 15 µM. 190,000 compounds, 3.6% hits. AID 1671202;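 also: 0% = both proteins with DMSO and 100% = one protein alone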
Pf apPOL inh – Pf-apPOL DNA polymerase inhibition | Recombinant Pf-apPOL, molecular beacon fluorescence, 1.5 h | inhibition, % at 10 µM | 210,000 compounds, 0.25% hits | AID 1794808
Numbers without * were called inactive. The entries come from a sample that favours hits as a whole. Rule as the data show it: active = inhibition above about 50%; inactive = the rest.

N#Cc1cccc(C(=O)N2CCCn3nc(-c4ccc(Cl)cc4)cc3C2)c1 was read as mHTT CaM bind 55* and Pf apPOL inh 0.
Screening CCCNC(=O)c1cc(C)nc2ccc(F)cc12 returned mHTT CaM bind 100* and Pf apPOL inh -1.
Screening COCCCNC(=O)N1CCCCCC1c1ccc(Cl)cc1 (configuration not stated) returned mHTT CaM bind 4 and Pf apPOL inh 72*.
For COc1ccc(-c2c3c(=O)n(C)c(=O)n(C)c3cn2-c2ccccc2C)cc1 the results were mHTT CaM bind 8 and Pf apPOL inh 54*.
Cc1ccc(C2C(CN3CCOCC3)=C(c3ccccc3)Oc3ccccc32)cc1 (configuration not stated) was read as mHTT CaM bind 25 and Pf apPOL inh 0.
For CCc1ccc(C2=CC(c3ccc(OC)c(OC)c3OC)n3ncnc3N2)cc1 (configuration not stated) the results were mHTT CaM bind 35 and Pf apPOL inh -3.
`CCn1cnc2ccc(-c3noc(-c4ccccc4)n3)cc21` gave mHTT CaM bind 28 and Pf apPOL inh -19.
`Cc1ccc(OCC(=O)Nc2ccc(F)cc2)cc1` gave mHTT CaM bind -12 and Pf apPOL inh 2.
For COc1ccccc1NC1=CC(=NS(=O)(=O)c2ccc(Cl)cc2)c2ccccc2C1=O the results were mHTT CaM bind 94* and Pf apPOL inh 4.
For Cc1cc(C)cc(C(=O)N2CCC3(CC2)NC(=O)N(Cc2ccccc2Cl)C3=O)c1 the results were mHTT CaM bind 9 and Pf apPOL inh -4.
Cc1nnsc1-c1nnc(C2CCCCC2)o1 was read as Pf apPOL inh -9.
`O=C1Nc2ccc(Br)cc2C1(O)Cc1ccccn1` (configuration not stated) gave mHTT CaM bind 6 and Pf apPOL inh -8.
`COc1ccc(-c2[nH]ncc2-c2ccc(Cl)cc2)c(O)c1` gave mHTT CaM bind 69* and Pf apPOL inh -4.
For Cn1ccnc1SCC(=O)N1c2ccccc2Sc2ccc(C(F)(F)F)cc21 the results were mHTT CaM bind 53* and Pf apPOL inh -1.
CCOc1ccc(C(=O)N2CCc3c(c(C(=O)NCc4cccc(C)c4)nn3C)C2)cc1 was read as mHTT CaM bind -1 and Pf apPOL inh -11.
`CC(=O)Nc1nc2nccc(-c3ccccc3)n2n1` gave mHTT CaM bind -4 and Pf apPOL inh -6.
Screening COc1cccc(CNC(=O)c2cc3cn(C4CC4)cc3s2)c1 returned mHTT CaM bind 57* and Pf apPOL inh 16.
CCN(CC)C(=O)c1sc2ccccc2c1Cl was read as mHTT CaM bind -11 and Pf apPOL inh -1.
For Cc1cc(C(=O)Nc2c3c(nn2-c2ccccc2)CCC3)nn1C the results were mHTT CaM bind -2 and Pf apPOL inh 0.
Screening O=C(c1ccc([N+](=O)[O-])cc1)N1CCN=C1SCc1ccccc1 returned mHTT CaM bind 17 and Pf apPOL inh -3.
For CC(=O)Nc1ccc2oc(-c3ccc(C(C)(C)C)cc3)cc(=O)c2c1 the results were mHTT CaM bind 5 and Pf apPOL inh -6.
CCOc1sc(C)c(C)c(=O)c1N was read as mHTT CaM bind 1.
For Oc1ccc2ccccc2c1Sc1c(O)ccc2ccccc12 the results were mHTT CaM bind 59*.
Screening COc1cc(C(=O)N2C(=S)C(c3ccccc3)=NC23CCCCC3)cc(OC)c1OC returned mHTT CaM bind 4 and Pf apPOL inh -3.
COc1ccc(C2CC(=O)Oc3c(C(CCN4CCCCC4)c4ccc(N(C)C)cc4)c(OC)cc(OC)c32)cc1 (configuration not stated) was read as mHTT CaM bind 101* and Pf apPOL inh 1.
Screening O=[N+]([O-])c1cccc(-c2noc(-c3ccc(I)cc3)n2)c1 returned mHTT CaM bind 0 and Pf apPOL inh -2.
O=C(C1c2ccccc2Oc2ccccc21)N1CCC2(CC1)OCCS2 was read as mHTT CaM bind -1 and Pf apPOL inh -7.
Screening O=C(c1ccccc1)N1CCC(CCNS(=O)(=O)c2cccc(Cl)c2)CC1 returned mHTT CaM bind 50* and Pf apPOL inh -3.
For O=C(O)/C=C/c1cc(F)ccc1S(=O)(=O)NC1CCCC1 the results were mHTT CaM bind -2 and Pf apPOL inh -6.
For O=C(NCCCOc1cccc2cccnc12)c1ccc2c(c1)OCO2 the results were mHTT CaM bind 7 and Pf apPOL inh -4.
